Assay [1] addresses Hepatocyte nuclear factor 4-alpha (Homo sapiens) (UniProt P41235). Briefly: ATG_HNF4a_TRANS: Attagene TRANS-FACTORIAL HepG2 Assay for human Hepatocyte Nuclear Factor 4 alpha (HNF4a) (AID 2282982; active = hit-call score of the fitted dose curve at least 0.9, where 1 is the maximum). The following applies: HepG2 HNF4a transactivation reporter, mRNA readout. The gist of the method:
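In this trans-factorial format, a chimeric HNF4a-GAL4 fusion drives a GAL4-UAS reporter in transfected HepG2 liver cells. After 24 h treatment, reporter mRNA induction is measured by RT-PCR with capillary electrophoresis, relative to DMSO.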

The target in assay [2] is Transcriptional activator Myb (Homo sapiens) (UniProt P10242). Briefly: ATG_Myb_CIS: Attagene CIS-FACTORIAL HepG2 Assay for human Myeloblastosis (Myb) Proto-Oncogene Transcription Factor (AID 2282986). The following applies: HepG2 Attagene CIS-FACTORIAL Myb reporter transcription; actives raise or lower the signal. Summed up: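 Transiently transfected HepG2 cells carrying a multiplexed cis-promoter reporter set report endogenous Myb activity after 24 h compound exposure. Reporter mRNA is read by RT-PCR with capillary electrophoresis of fluorescent products, fitted bidirectionally against DMSO.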
Sequence of Transcriptional activator Myb (Homo sapiens) (P10242 whole entry, looked up): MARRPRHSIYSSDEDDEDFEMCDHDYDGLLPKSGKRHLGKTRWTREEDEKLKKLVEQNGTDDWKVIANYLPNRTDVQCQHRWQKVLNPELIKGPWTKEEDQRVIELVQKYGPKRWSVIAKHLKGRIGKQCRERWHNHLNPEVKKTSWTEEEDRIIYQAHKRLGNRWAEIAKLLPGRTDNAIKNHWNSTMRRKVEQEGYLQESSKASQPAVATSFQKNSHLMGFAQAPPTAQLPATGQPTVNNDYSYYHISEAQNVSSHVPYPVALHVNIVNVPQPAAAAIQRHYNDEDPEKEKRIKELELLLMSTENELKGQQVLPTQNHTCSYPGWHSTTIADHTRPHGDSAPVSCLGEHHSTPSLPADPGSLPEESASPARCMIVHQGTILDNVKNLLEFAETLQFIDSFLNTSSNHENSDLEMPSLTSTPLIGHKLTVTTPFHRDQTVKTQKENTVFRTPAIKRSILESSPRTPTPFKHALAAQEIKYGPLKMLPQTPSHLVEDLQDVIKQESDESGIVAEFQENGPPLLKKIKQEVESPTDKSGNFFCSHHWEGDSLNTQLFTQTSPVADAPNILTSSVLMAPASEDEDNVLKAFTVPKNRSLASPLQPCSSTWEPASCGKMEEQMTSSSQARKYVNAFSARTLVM

Assay [3] has as its target Nuclear respiratory factor 1 (Homo sapiens) (UniProt Q16656). Description: ATG_NRF1_CIS: Attagene CIS-FACTORIAL HepG2 Assay for human Nuclear Respiratory Factor 1 (NRF1) Orphan Gene (AID 2282987). The following applies: HepG2 NRF1 cis-element reporter, Attagene multiplex; actives raise or lower the signal. Summed up: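 HepG2 cells transiently transfected with multiple cis-regulated reporter units, exposed 24 h. Reporter mRNAs measured by RT-PCR, fluorescent labelling, HpaI digestion and capillary electrophoresis; bidirectional fitting against DMSO.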

Assay [4] in a line: ATG_NFI_CIS: Attagene CIS-FACTORIAL HepG2 Assay for human Nuclear Factor I (NFI) (AID 2282989). The following applies: HepG2 cis-regulatory reporter, NFI response element transcription; actives raise or lower the signal. The gist of the method:
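HepG2 cells transiently transfected with cis-element-driven multiplexed reporter transcription units, dosed for 24 h. Reporter mRNA quantified by RT-PCR, fluorescent labelling, HpaI digestion and capillary electrophoresis; bidirectional fit versus DMSO baseline.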

Assay [5] concerns the target Myc proto-oncogene protein (Homo sapiens) (UniProt P01106). Description: ATG_Myc_CIS: Attagene CIS-FACTORIAL HepG2 Assay for human Myelocytomatosis (Myc) Proto-Oncogene Transcription Factor (AID 2282990). The following applies: HepG2, Attagene cis-reporter transcription factor activity; actives raise or lower the signal. Summed up:
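HepG2 cells transiently transfected with multiple cis-promoter-driven reporter transcription units, so endogenous TF activity is read. After 24 h compound exposure, reporter mRNA was quantified by RT-PCR, 6-FAM labelling, HpaI digestion and capillary electrophoresis; bidirectional fit versus DMSO.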

Assay [6] can be described thus: ATG_NF_kB_CIS: Attagene CIS-FACTORIAL HepG2 Assay for human Nuclear Factor Kappa B (NF-kB) (AID 2282991). The following applies: HepG2 Attagene cis-factorial NF-kB reporter mRNA; actives raise or lower the signal. The gist of the method:
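HepG2 cells transfected with cis-promoter-driven reporter units, so endogenous transcription factor activity is measured. Reporter mRNA quantified 24 h after dosing by RT-PCR and capillary electrophoresis, with bidirectional fitting against DMSO.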

A short description of assay [7]: ATG_NRF2_ARE_CIS: Attagene CIS-FACTORIAL HepG2 Assay for human Nuclear Factor Erythroid 2 Related Factor 2 (NFR2) response to Antioxidant Response Elements (ARE) (AID 2282992). The following applies: HepG2 Attagene ARE/NRF2 reporter, transcription factor activity; actives raise or lower the signal. The gist of the method:
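Fluorescence intensity of reporter-specific cDNA fragments, separated by capillary electrophoresis, reflects mRNA induction in transfected HepG2 cells at 24 h. Activity is fitted bidirectionally, DMSO serving as baseline.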

Assay [8] in a line: ATG_Oct_MLP_CIS: Attagene CIS-FACTORIAL HepG2 Assay for human Octamer-Binding Transcription Factor (Oct) (AID 2282993). The following applies: HepG2 Attagene cis-factorial Oct reporter, mRNA; actives raise or lower the signal. The gist of the method:
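HepG2 cells transiently transfected with cis-promoter-driven multiplexed reporter transcription units, dosed for 24 h. Reporter mRNA quantified by RT-PCR, fluorescent labelling, HpaI digestion and capillary electrophoresis; bidirectional fits versus DMSO baseline.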

In assay [9] the target is Cellular tumor antigen p53 (Homo sapiens) (UniProt P04637). Briefly: ATG_p53_CIS: Attagene CIS-FACTORIAL HepG2 Assay for human p53 Transcription Factor (AID 2282994). The following applies: HepG2 p53 cis-element reporter, Attagene mRNA; actives raise or lower the signal. Summed up: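 Transiently transfected HepG2 (multiple cis reporter transcription units); exposure 24 h; reporter RNA via RT-PCR, 6-FAM extension, 2 h HpaI digest at 37 C, CE detection; DMSO baseline.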
Sequence of Cellular tumor antigen p53 (Homo sapiens) (P04637 whole entry, looked up): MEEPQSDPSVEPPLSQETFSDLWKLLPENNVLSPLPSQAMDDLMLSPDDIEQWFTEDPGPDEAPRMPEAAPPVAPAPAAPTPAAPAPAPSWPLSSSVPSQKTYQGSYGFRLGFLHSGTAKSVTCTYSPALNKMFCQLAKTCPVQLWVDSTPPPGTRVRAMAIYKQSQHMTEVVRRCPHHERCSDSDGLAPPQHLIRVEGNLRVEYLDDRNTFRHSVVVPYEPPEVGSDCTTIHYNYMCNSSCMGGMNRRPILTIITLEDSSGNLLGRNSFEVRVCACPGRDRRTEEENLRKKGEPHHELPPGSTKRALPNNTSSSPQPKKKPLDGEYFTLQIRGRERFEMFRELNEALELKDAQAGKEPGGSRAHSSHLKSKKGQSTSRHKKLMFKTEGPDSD

A short description of assay [10]: ATG_M_32_TRANS: Attagene TRANS-FACTORIAL HepG2 Assay for M32 Transcription Factor (Internal Marker) (AID 2282984; active = hit-call score of the fitted dose curve at least 0.9, where 1 is the maximum;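 note: transcript level of a background control reporter unit measured by RT-PCR and capillary electrophoresis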). The following applies: HepG2 Attagene TRANS M32 internal marker reporter. The gist of the method: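 After 24 h dosing of transfected HepG2 cells, total RNA was reverse-transcribed, reporter sequences PCR-amplified, 6-FAM labelled by primer extension and HpaI-digested before capillary electrophoresis. Signal increase over DMSO was fitted.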

Assay [11] addresses Nuclear receptor subfamily 4 group A member 2 (Homo sapiens) (UniProt P43354). Description: ATG_NURR1_TRANS: Attagene TRANS-FACTORIAL HepG2 Assay for human Nuclear Receptor Related Protein 1 (NURR1) (AID 2282985; active = hit-call score of the fitted dose curve at least 0.9, where 1 is the maximum). The following applies: HepG2 Attagene TRANS reporter, mRNA readout. Summed up:
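Chimeric NR-Gal4 fusion activity measured in HepG2 after 24 h treatment. Reporter transcripts detected by RT-PCR and capillary electrophoresis fluorescence; positive-direction curve fitting against DMSO.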

A short description of assay [12]: ATG_M_06_TRANS: Attagene TRANS-FACTORIAL HepG2 Assay for M06 Transcription Factor (Internal Marker) (AID 2282983; active = hit-call score of the fitted dose curve at least 0.9, where 1 is the maximum). As to conditions: HepG2 Attagene TRANS M06 internal marker reporter. Summed up: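 Background-control reporter readout: after 24 h chemical exposure of transiently transfected HepG2 (GAL4-UAS reporter units), mRNA quantified by RT-PCR with fluorescent labeling and capillary electrophoresis. Gain-of-signal fitting against DMSO baseline.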

Assay [13] can be described thus: BSK_3C_TissueFactor: BioMAP Diversity Plus: 3C Assay for Tissue Factor Biomarker Activity (AID 2282997). As to conditions: BioMAP 3C HUVEC, tissue factor biomarker readout; actives raise or lower the signal. Summed up: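 Tissue factor on primary human umbilical vein endothelium was read by ELISA 24 h after dosing, gain or loss relative to DMSO. Cytotoxicity ran alongside via SRB (0.1%, TCA-fixed, 560 nm).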

Assay [14] is described as follows: BSK_3C_uPAR: BioMAP Diversity Plus: 3C Assay for Urokinase-type plasminogen activator receptor (uPAR) Biomarker Activity (AID 2282998). The following applies: BioMAP 3C HUVEC, uPAR biomarker ELISA; actives raise or lower the signal. The gist of the method: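 Human umbilical vein endothelial primary cells were exposed to test chemical for 24 h. Cell-surface uPAR was then quantified by ELISA, and responses were fitted bidirectionally against DMSO as negative control and baseline.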
In general terms: In an ELISA, binding on a coated surface is turned into a signal by an enzyme label.

Assay [15] in a line: BSK_3C_VCAM1: BioMAP Diversity Plus: 3C Assay for Vascular cell adhesion molecule 1 (VCAM1) Biomarker Activity (AID 2282999). The following applies: BioMAP 3C HUVEC, VCAM1 ELISA, cytokine-stimulated; actives raise or lower the signal. Summed up: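 Vascular primary endothelium (human umbilical vein) was exposed to chemicals and assayed 24 h later. VCAM-1 levels came from ELISA, with DMSO serving as baseline for bidirectional fitting.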

Assay [16] is described as follows: BSK_4H_Eotaxin3: BioMAP Diversity Plus: 4H Assay for Eotaxin 3 Biomarker Activity (AID 2283000).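 Note: CCL26 protein level quantified by ELISA in parallel with SRB cytotoxicity check.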 The following applies: primary human endothelial cells (HUVEC); actives raise or lower the signal. The gist of the method:
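Human umbilical vein endothelial cells (BSK_4H system) dosed with test chemical; Eotaxin-3 (CCL26) measured by ELISA 24 h after dosing. Bidirectional curve fitting relative to DMSO negative control as baseline.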

Results filed as inconclusive are left out. Active and inactive are the calls of the source. Rule for the calls, unless noted: active = hit-call score of the fitted dose curve at least 0.9, where 1 is the maximum; inactive = score below 0.9.

Sequence of Hepatocyte nuclear factor 4-alpha (Homo sapiens) (P41235 whole entry, looked up, the tested form may be a part): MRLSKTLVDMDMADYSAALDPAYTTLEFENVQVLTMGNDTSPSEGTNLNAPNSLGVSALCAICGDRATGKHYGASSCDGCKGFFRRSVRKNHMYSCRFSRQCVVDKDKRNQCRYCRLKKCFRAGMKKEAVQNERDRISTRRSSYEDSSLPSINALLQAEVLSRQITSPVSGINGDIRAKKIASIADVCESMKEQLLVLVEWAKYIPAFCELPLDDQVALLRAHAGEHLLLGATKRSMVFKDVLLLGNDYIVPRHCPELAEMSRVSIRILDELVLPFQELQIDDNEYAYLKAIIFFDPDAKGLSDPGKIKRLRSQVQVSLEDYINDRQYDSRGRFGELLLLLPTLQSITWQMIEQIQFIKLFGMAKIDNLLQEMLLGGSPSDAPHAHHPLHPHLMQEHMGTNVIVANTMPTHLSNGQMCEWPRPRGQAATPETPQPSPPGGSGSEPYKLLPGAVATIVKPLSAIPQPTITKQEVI
Sequence of Nuclear receptor subfamily 4 group A member 2 (Homo sapiens) (P43354 whole entry, looked up, the tested form may be a part): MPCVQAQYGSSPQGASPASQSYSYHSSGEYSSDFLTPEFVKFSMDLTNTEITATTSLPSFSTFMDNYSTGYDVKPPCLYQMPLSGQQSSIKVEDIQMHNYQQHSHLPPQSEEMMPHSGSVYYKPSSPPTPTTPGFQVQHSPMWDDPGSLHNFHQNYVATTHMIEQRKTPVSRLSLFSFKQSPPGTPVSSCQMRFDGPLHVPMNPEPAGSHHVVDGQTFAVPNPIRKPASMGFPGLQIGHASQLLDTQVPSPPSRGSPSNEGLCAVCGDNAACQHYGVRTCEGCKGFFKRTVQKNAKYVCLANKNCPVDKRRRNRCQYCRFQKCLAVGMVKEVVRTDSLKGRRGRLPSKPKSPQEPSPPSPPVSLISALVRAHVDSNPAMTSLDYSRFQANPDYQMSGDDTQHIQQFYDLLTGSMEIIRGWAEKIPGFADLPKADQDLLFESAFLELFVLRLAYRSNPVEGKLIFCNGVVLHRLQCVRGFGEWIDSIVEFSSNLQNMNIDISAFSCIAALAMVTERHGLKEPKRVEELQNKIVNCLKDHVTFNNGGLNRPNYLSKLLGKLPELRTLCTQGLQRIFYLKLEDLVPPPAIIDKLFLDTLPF
Sequence of Nuclear respiratory factor 1 (Homo sapiens) (Q16656 whole entry, looked up): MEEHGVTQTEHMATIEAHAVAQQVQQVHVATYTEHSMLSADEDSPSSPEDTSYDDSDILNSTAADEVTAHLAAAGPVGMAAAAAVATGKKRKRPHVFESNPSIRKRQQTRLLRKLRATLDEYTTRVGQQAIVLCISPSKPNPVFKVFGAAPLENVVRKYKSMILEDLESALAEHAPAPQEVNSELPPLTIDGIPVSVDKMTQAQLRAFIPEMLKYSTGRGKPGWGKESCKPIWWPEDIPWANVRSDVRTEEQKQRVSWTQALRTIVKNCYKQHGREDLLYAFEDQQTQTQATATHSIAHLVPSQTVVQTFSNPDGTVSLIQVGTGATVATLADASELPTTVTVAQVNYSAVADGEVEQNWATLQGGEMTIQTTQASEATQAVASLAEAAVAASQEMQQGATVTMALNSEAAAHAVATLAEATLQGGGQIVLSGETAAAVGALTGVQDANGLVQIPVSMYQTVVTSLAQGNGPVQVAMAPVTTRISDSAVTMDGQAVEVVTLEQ
Sequence of Myc proto-oncogene protein (Homo sapiens) (P01106 whole entry, looked up): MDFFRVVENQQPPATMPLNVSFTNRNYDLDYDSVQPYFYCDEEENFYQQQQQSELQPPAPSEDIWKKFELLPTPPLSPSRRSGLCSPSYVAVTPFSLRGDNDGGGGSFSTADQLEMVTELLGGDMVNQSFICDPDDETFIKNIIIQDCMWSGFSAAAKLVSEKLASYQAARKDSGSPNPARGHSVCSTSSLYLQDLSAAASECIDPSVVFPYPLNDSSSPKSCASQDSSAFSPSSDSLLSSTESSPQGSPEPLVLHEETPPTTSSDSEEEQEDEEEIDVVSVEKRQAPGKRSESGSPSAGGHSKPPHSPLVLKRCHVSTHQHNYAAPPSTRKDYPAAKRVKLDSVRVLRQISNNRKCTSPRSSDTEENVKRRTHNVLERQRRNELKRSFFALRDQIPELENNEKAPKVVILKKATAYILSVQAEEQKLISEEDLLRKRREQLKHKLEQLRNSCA

Take `CC(C)(C)c1n[nH]c(=S)n(N)c1=O`: the compound was classed as inactive in assay [1], in assay [2], in assay [3], in assay [4], in assay [5] and in assay [6]. Besides, the compound was classed as inactive in assay [7], in [8] and in assay [9].

Take `CCCC[n+]1ccccc1`: the call in [1], in assay [10], in assay [11], in [2], in assay [3] and in assay [4] was inactive. Further, the result in assay [5] and in assay [7] was inactive.

With `CC[Si](OC(C)=O)(OC(C)=O)OC(C)=O`, the result in assay [1], in [12], in assay [2], in [3], in assay [4] and in assay [5] was inactive. Besides, the call in assay [6], in assay [7], in assay [9], in assay [13], in assay [14] and in assay [15] was inactive. Also, the result in assay [16] was inactive.

As to `CC(=O)C(=O)O`, the result in assay [1], in assay [12], in assay [2], in assay [3], in assay [4] and in assay [5] was inactive. For the same compound, the call in assay [7], in [8] and in assay [9] was inactive.

As to `Clc1sc(Cl)c(Cl)c1Cl`, the result in assay [12], in assay [10], in assay [2], in assay [3], in assay [4] and in [5] was inactive. Further, the call in assay [7] and in [8] was inactive.

For the compound `CNCCO`, the outcome in assay [1], in assay [12], in assay [2], in assay [4], in assay [5] and in assay [7] was inactive. Further, the result in assay [8] and in [9] was inactive.

Take `CNC[C@H](O)c1cccc(O)c1`: the compound was called inactive in [1], in [11], in assay [3], in [4], in [5] and in [6]. Besides, the call in assay [7], in assay [8], in [9], in assay [13], in [14] and in [15] was inactive. Moreover, the outcome in assay [16] was inactive.

Consider `O=c1[nH]c(=O)n([C@H]2CCCO2)cc1F`, for which the call in assay [1], in assay [12], in assay [11], in assay [2], in assay [4] and in [5] was inactive. Besides, the result in assay [6], in [7], in assay [8] and in assay [9] was inactive.

Take `COC(C(=O)O)c1ccccc1` (stereo not drawn): the compound was classed as inactive in [1], in assay [12], in assay [2], in [3], in assay [4] and in [5]. The outcome in assay [6], in assay [7] and in assay [9] was inactive.

For the compound `CC(=O)Nc1ccccc1O`, the compound was called inactive in assay [12], in assay [11], in [3], in [4], in assay [5] and in assay [6]. The result in assay [7], in [9], in assay [13], in assay [14], in assay [15] and in assay [16] was inactive.

As a reminder, the AC50 is the midpoint of the concentration-response curve, whichever way the signal moves. `CCCC(=O)OCCC(C)CCC=C(C)C` (stereo not drawn): the call in assay [1], in assay [12], in assay [10], in [3], in assay [4] and in assay [5] was inactive. Moreover, the AC50 in assay [6] is 72 µM (active); in [8], 100 µM (active).

As for `Cc1ccc(C=O)s1`, the result in [10], in assay [2], in assay [3], in assay [5], in assay [6] and in [8] was inactive.

On to `COc1ccc(Cl)cc1C`, for which the compound was classed as inactive in [12], in assay [2], in [3], in assay [4], in [5] and in [7]. Besides, the call in assay [8] and in [9] was inactive.

As to `CC(C)(C)C(=O)c1ccccc1`, the call in [1], in assay [12], in assay [3], in [4], in assay [5] and in [6] was inactive. In addition, the outcome in assay [7] and in [8] was inactive.

For the compound `CO[Si](CCCn1c(=O)n(CCC[Si](OC)(OC)OC)c(=O)n(CCC[Si](OC)(OC)OC)c1=O)(OC)OC`, the result in [1], in [12], in assay [10], in [2], in assay [3] and in assay [5] was inactive. The call in assay [6], in assay [7] and in assay [8] was inactive.

On to `CCCCCNCCCCC`, for which the call in [1], in assay [12], in assay [2], in assay [4], in [5] and in assay [7] was inactive. Also, the compound was called inactive in assay [8] and in [9].

On to `O=S(=O)(O)NC1CCCCC1`, for which the result in assay [1], in assay [2], in assay [3], in assay [4], in assay [5] and in assay [6] was inactive. Further, the outcome in assay [7] was inactive.

Source of the values: PubChem BioAssay (EPA / NIEHS).
